From the supplement of paper PMC9694430 come the findings set out here.

What all share (test): thermal shift delta Tm vs DMSO control; higher = stronger stabilization (binding)
What all share (conditions): 12.5 µM; protein concentration 2 µM

For one experiment, the system named is LOC_OS01G01410-cb001. The procedure, abridged:
(§1)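 Thermal shift values come from differential scanning fluorimetry on purified rice kinase domains made in E. coli, with melting temperatures obtained from Boltzmann fits. Samples of 19.5 μl held 2 μM kinase, 100 mM potassium phosphate pH 7.5, 150 mM NaCl, 10% glycerol, 5 × SYPRO Orange and compound in DMSO, and were heated from 25°C to 95°C at 0.05°C/s. Each shift is a triplicate mean relative to the DMSO-only protein sample.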

In the next experiment the test system is LOC_OS01G02750-cb003. The procedure, abridged:
as §1

In another experiment the test system is LOC_OS01G10900-cb004. The procedure, abridged: as §1
The subject of a further experiment is LOC_OS01G13800-cb001. The procedure, abridged: as §1
The next experiment has as its system LOC_OS01G14860-cb001. The procedure, abridged: as §1
In the next experiment the test system is LOC_OS01G21960-cb002. The procedure, abridged:
as §1

The next experiment concerns LOC_OS01G39600-cb002. The procedure, abridged: as §1
The next experiment concerns LOC_OS01G48390-cb002. The procedure, abridged:
as §1

Another experiment deals with LOC_OS01G51400-cb002. The procedure, abridged:
as §1

A further experiment has as its system T1, LOC_OS01G52050-cb004.
T1 sequence (whole entry): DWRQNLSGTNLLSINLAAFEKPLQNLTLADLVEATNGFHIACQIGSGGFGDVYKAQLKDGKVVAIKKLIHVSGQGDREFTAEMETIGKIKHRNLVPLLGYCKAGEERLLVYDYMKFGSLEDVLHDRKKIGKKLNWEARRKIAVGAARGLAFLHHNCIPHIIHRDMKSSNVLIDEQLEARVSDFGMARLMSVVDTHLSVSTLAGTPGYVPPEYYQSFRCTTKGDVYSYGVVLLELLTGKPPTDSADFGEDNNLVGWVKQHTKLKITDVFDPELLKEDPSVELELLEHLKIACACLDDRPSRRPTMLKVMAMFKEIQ
The procedure, abridged:
as §1

Another experiment has as its system LOC_OS01G57100-cb003. The procedure, abridged: as §1
In the next experiment the test system is LOC_OS01G60330-cb001. The procedure, abridged:
as §1

The next experiment concerns LOC_OS01G60700-cb002. The procedure, abridged:
as §1

A further experiment concerns LOC_OS01G63280-cb003. The procedure, abridged: as §1
A further experiment has as its system LOC_OS01G67340-cb003. The procedure, abridged:
as §1

A further experiment has as its system LOC_OS01G70970-cb002. The procedure, abridged:
as §1

In another experiment the test system is LOC_OS02G07810-cb001. The procedure, abridged:
as §1

The test system of a further experiment is LOC_OS02G08530-cb003. The procedure, abridged:
as §1

The next experiment concerns LOC_OS02G14120-cb001. The procedure, abridged:
as §1

Another experiment concerns LOC_OS02G17970-cb001. The procedure, abridged: as §1
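Also: purified Escherichia coli-expressed rice kinase domain construct.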

For `C=CC(=O)N1CCC(Oc2cc3c(Nc4ccc(Cl)c(Cl)c4F)ncnc3cc2OC)CC1` [Poziotinib (HM781-36B)], the “thermal shift delta Tm” value with LOC_OS01G01410-cb001 is 0.75 °C; in the experiment on LOC_OS01G02750-cb003, 0.07 °C; with LOC_OS01G10900-cb004, 0.6 °C; in the experiment on LOC_OS01G13800-cb001, -0.34 °C; in the experiment on LOC_OS01G14860-cb001 it was 0.65 °C; in the experiment with LOC_OS01G21960-cb002, 0.36 °C. Besides, the “thermal shift delta Tm” value in the experiment with LOC_OS01G39600-cb002 is 1.56 °C; with LOC_OS01G48390-cb002, 0.49 °C; in the experiment on LOC_OS01G51400-cb002 it was -0.16 °C; in the experiment with LOC_OS01G52050-cb004 it was 1.24 °C; with LOC_OS01G57100-cb003, 0.31 °C; with LOC_OS01G60330-cb001, -0.17 °C. Moreover, the “thermal shift delta Tm” value was 0.72 °C in the experiment with LOC_OS01G60700-cb002; 0.26 °C with LOC_OS01G63280-cb003; 0.45 °C in the experiment with LOC_OS01G67340-cb003; 0.11 °C in the experiment with LOC_OS01G70970-cb002; -0.05 °C in the experiment on LOC_OS02G07810-cb001; 1.45 °C with LOC_OS02G08530-cb003. Further, the “thermal shift delta Tm” value with LOC_OS02G14120-cb001 is 1.12 °C; in the experiment with LOC_OS02G17970-cb001 it was 0.35 °C.

Regarding `CCn1c(=O)c(-c2ccc(Cl)cc2Cl)cc2cnc(Nc3ccc(N4CCNCC4)c(F)c3)nc21`, the “thermal shift delta Tm” value with LOC_OS01G01410-cb001 was 5.82 °C; in the experiment with LOC_OS01G02750-cb003 it was 1.71 °C; in the experiment on LOC_OS01G10900-cb004, 7.68 °C; in the experiment with LOC_OS01G13800-cb001 it was 0.11 °C; in the experiment with LOC_OS01G14860-cb001 it was 3.38 °C; in the experiment with LOC_OS01G21960-cb002 it was 0.97 °C. In addition, the “thermal shift delta Tm” value with LOC_OS01G39600-cb002 was 5.06 °C; with LOC_OS01G48390-cb002, 2.05 °C; in the experiment with LOC_OS01G51400-cb002 it was -0.48 °C; in the experiment with LOC_OS01G52050-cb004, 5.06 °C; in the experiment on LOC_OS01G57100-cb003 it was 2.04 °C; in the experiment with LOC_OS01G60330-cb001 it was 0.13 °C. Moreover, the “thermal shift delta Tm” value stood at 1.12 °C in the experiment with LOC_OS01G60700-cb002; 5.95 °C in the experiment with LOC_OS01G63280-cb003; 6.72 °C in the experiment on LOC_OS01G67340-cb003; 2.45 °C with LOC_OS01G70970-cb002; 0.21 °C in the experiment on LOC_OS02G07810-cb001; 0.94 °C in the experiment with LOC_OS02G08530-cb003. Moreover, the “thermal shift delta Tm” value in the experiment on LOC_OS02G14120-cb001 was 7.16 °C; with LOC_OS02G17970-cb001 it was 1.08 °C.

As for `C=CC(=O)Nc1cccc(Oc2nc(Nc3ccc(N4CCN(C)CC4)cc3OC)ncc2Cl)c1`, the “thermal shift delta Tm” value in the experiment on LOC_OS01G01410-cb001 is 0.1 °C; with LOC_OS01G02750-cb003 it was -0.5 °C; in the experiment with LOC_OS01G10900-cb004, 0.47 °C; with LOC_OS01G13800-cb001, 0.58 °C; in the experiment on LOC_OS01G14860-cb001, 0.25 °C; in the experiment on LOC_OS01G21960-cb002, 0.29 °C. Besides, the “thermal shift delta Tm” value in the experiment on LOC_OS01G39600-cb002 is 0.93 °C; with LOC_OS01G48390-cb002, 1.75 °C; in the experiment on LOC_OS01G51400-cb002, 0.48 °C; in the experiment on LOC_OS01G52050-cb004 it was 0.54 °C; with LOC_OS01G57100-cb003, -0.16 °C; with LOC_OS01G60330-cb001 it was 0.75 °C. The “thermal shift delta Tm” value was 0.6 °C with LOC_OS01G60700-cb002; 0.05 °C in the experiment with LOC_OS01G63280-cb003; -0.81 °C in the experiment with LOC_OS01G67340-cb003; 0.44 °C with LOC_OS01G70970-cb002; 0.62 °C in the experiment with LOC_OS02G07810-cb001; 1.23 °C with LOC_OS02G08530-cb003. Further, the “thermal shift delta Tm” value in the experiment with LOC_OS02G14120-cb001 worked out at 0.27 °C; in the experiment with LOC_OS02G17970-cb001 it was 0.24 °C.

Regarding `CC1=C(C(=O)Nc2cc3cn[nH]c3cc2F)C(c2ccc(C(F)(F)F)cc2)CC(=O)N1` (stereo not given), the “thermal shift delta Tm” value in the experiment on LOC_OS01G01410-cb001 was 0.57 °C; with LOC_OS01G02750-cb003, -0.19 °C; in the experiment with LOC_OS01G10900-cb004 it was 0.11 °C; in the experiment on LOC_OS01G13800-cb001, 0.54 °C; in the experiment with LOC_OS01G14860-cb001, 0.16 °C; in the experiment on LOC_OS01G21960-cb002, 0.33 °C. The “thermal shift delta Tm” value in the experiment on LOC_OS01G39600-cb002 is -0.15 °C; with LOC_OS01G48390-cb002, -0.18 °C; in the experiment on LOC_OS01G51400-cb002 it was -0.23 °C; with LOC_OS01G52050-cb004 it was 0 °C; in the experiment on LOC_OS01G57100-cb003, 1.21 °C; in the experiment with LOC_OS01G60330-cb001, 0.48 °C. Besides, the “thermal shift delta Tm” value was 0.2 °C with LOC_OS01G60700-cb002; 2.09 °C in the experiment on LOC_OS01G63280-cb003; -0.48 °C in the experiment on LOC_OS01G67340-cb003; 0.04 °C with LOC_OS01G70970-cb002; 0.72 °C in the experiment on LOC_OS02G07810-cb001; 0.55 °C in the experiment on LOC_OS02G08530-cb003. Also, the results for the “thermal shift delta Tm” value in the experiment on LOC_OS02G14120-cb001 and with LOC_OS02G17970-cb001 were 0.25 °C and 0.19 °C, respectively.

In the case of `CC(C)(C)Cn1c(N)nc2ccc(-c3[nH]c(C(C)(C)C)nc3-c3ccc(F)cc3)nc21`, the “thermal shift delta Tm” value in the experiment with LOC_OS01G01410-cb001 was 0.51 °C; in the experiment with LOC_OS01G02750-cb003 it was -0.68 °C; with LOC_OS01G10900-cb004, 0 °C; in the experiment with LOC_OS01G13800-cb001 it was -0.49 °C; in the experiment on LOC_OS01G14860-cb001, -0.02 °C; in the experiment with LOC_OS01G21960-cb002, -0.11 °C. The “thermal shift delta Tm” value was -0.5 °C in the experiment on LOC_OS01G39600-cb002; 1.19 °C in the experiment with LOC_OS01G48390-cb002; -0.1 °C in the experiment on LOC_OS01G51400-cb002; -0.09 °C in the experiment with LOC_OS01G52050-cb004; -3.53 °C in the experiment with LOC_OS01G57100-cb003; -0.79 °C in the experiment with LOC_OS01G60330-cb001. Moreover, the “thermal shift delta Tm” value with LOC_OS01G60700-cb002 is 0.1 °C; in the experiment with LOC_OS01G63280-cb003, -0.16 °C; in the experiment on LOC_OS01G67340-cb003, 0.92 °C; in the experiment on LOC_OS01G70970-cb002, -0.04 °C; in the experiment on LOC_OS02G07810-cb001, -0.18 °C; in the experiment on LOC_OS02G08530-cb003, 0.38 °C. Moreover, the “thermal shift delta Tm” value was -1.12 °C in the experiment with LOC_OS02G14120-cb001 and -0.24 °C in the experiment with LOC_OS02G17970-cb001.

Regarding `Cc1cc(C(=O)NOCCO)c(Nc2ccc(I)cc2F)n(C)c1=O`, the “thermal shift delta Tm” value in the experiment on LOC_OS01G01410-cb001 is 0.56 °C; in the experiment on LOC_OS01G02750-cb003, 0.29 °C; in the experiment with LOC_OS01G10900-cb004, 0.4 °C; in the experiment with LOC_OS01G13800-cb001, 0.2 °C; in the experiment on LOC_OS01G14860-cb001, 0.16 °C; in the experiment with LOC_OS01G21960-cb002 it was 0.85 °C. Also, the “thermal shift delta Tm” value in the experiment on LOC_OS01G39600-cb002 is -0.46 °C; in the experiment on LOC_OS01G48390-cb002, 0.25 °C; in the experiment with LOC_OS01G51400-cb002 it was -0.04 °C; in the experiment with LOC_OS01G52050-cb004 it was -0.21 °C; in the experiment with LOC_OS01G57100-cb003, 1.03 °C; in the experiment with LOC_OS01G60330-cb001, 0.4 °C. Moreover, the “thermal shift delta Tm” value was 0.64 °C in the experiment with LOC_OS01G60700-cb002; 0.19 °C with LOC_OS01G63280-cb003; -0.42 °C with LOC_OS01G67340-cb003; 0.23 °C in the experiment on LOC_OS01G70970-cb002; 0.73 °C in the experiment on LOC_OS02G07810-cb001; 0.29 °C in the experiment with LOC_OS02G08530-cb003. The results for the “thermal shift delta Tm” value with LOC_OS02G14120-cb001 and with LOC_OS02G17970-cb001 were -0.53 °C and 0.08 °C, respectively.
